# Assay results from PMC13494018.
# Unmarked numbers belong to inactive results. No rule for the calls is given here.
# Biological target: VTCN1, Q7Z7D3
# Sequence (Q7Z7D3 whole entry): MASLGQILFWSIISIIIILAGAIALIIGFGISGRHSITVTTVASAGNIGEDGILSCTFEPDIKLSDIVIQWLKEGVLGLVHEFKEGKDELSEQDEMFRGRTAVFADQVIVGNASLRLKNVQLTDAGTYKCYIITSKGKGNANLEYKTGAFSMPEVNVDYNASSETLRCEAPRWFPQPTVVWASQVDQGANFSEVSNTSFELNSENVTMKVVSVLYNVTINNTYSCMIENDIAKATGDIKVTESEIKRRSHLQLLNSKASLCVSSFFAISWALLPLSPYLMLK
row,Binder,binding in a display sort
1,design_603_0b98da89-d791-4423-9b2d-fd1b7292da18_1943_dldesign_0_cycle1_af2pred (protein) PPADELLALADKKAEEVEKKIEEAAEYGKKSGDKEKALKLIDEVLKEAEKEAEELIAKPETRAAGVILRNEAEVMAKNAKEKLLK,not found
2,design_603_0b98da89-d791-4423-9b2d-fd1b7292da18_1486_dldesign_0_cycle1_af2pred (protein) MSIELLAEAARAAVRIARALGEAEDVETAVAFRDKAIEAAAEDEEMAKKIIAAAKEVEDPATALAAARAALAAVEAFAA,not found
3,design_603_0b98da89-d791-4423-9b2d-fd1b7292da18_2015_dldesign_0_cycle1_af2pred (protein) KETAEELLENARKLAEKAGELVGPELLEVMEKMIEAAKKEDGKKEIEELAKEALELAKKAGVPEAAEYIHQAKADAYAANVFRK,not found
4,design_603_0b98da89-d791-4423-9b2d-fd1b7292da18_2191_dldesign_0_cycle1_af2pred (protein) MEEAKKKAEELIKRAKEHVEKARKIAKEGGSTMEAMLHILEAEADAREALKIGEKYPELKEMAEEAKEYVKKTRKEIKAILKA,not found
5,design_603_0b98da89-d791-4423-9b2d-fd1b7292da18_1956_dldesign_0_cycle1_af2pred (protein) VTRAELAALAHEVQEAANEVYFEAKKSKNTEKLQALAREAKALVKQAASADPETALALLKEAQALVDEAKKILEKEKKE,not found
6,design_603_0b98da89-d791-4423-9b2d-fd1b7292da18_1531_dldesign_0_cycle1_af2pred (protein) SEAKEEAKKALERLKKVRERAKEEAPLLTPEERKELSELLAKAREYLNLALVSKDEKEAKKYVEKGKEYLEKAEKLIEKAKAKA,not found
7,design_603_0b98da89-d791-4423-9b2d-fd1b7292da18_1252_dldesign_0_cycle1_af2pred (protein) AKEVVKKAKAEAKKLGEKAAAAETLEEAKKLVKELRKEAEKQAKEMKKAGAPEKDIKEVLTTAAELGAEALAEVRS,not found
8,design_603_0b98da89-d791-4423-9b2d-fd1b7292da18_1380_dldesign_0_cycle1_af2pred (protein) GEEVAKVLEKNAEIAREGDAEEAIAALKEAAKELNKYHKLQPYAERLEFLAEELKKNKADPEKAAAIAKYGAELLKKAAEVAK,not found
9,design_603_0b98da89-d791-4423-9b2d-fd1b7292da18_1363_dldesign_0_cycle1_af2pred (protein) EEEERKSRQAYGKALSLIELARHAAKADPKAYPLALKYIEKAKELAEEASEELKKEVLEEAEEAEKEVLELGKK,not found
10,design_603_0b98da89-d791-4423-9b2d-fd1b7292da18_1770_dldesign_0_cycle1_af2pred (protein) DLEEVKKKASELLFKAIDLVSSGEKEEEGEKAIEEAKKILLSYGKEHPEYAKEMEEGAKKVESVYESAKKAAK,not found
11,design_603_0b98da89-d791-4423-9b2d-fd1b7292da18_1699_dldesign_0_cycle1_af2pred (protein) MTDLEIVEENIKEAREEFARDPRLGLAVARATVSTAKAMSKKSEEGKKALEKAKAFLEELEAEYRARLAAAAAAAAAAE,not found
12,design_603_0b98da89-d791-4423-9b2d-fd1b7292da18_1818_dldesign_0_cycle1_af2pred (protein) AEEKIKEGEEKAKKFVEKAKELAKEGKYNAALGYVEAAKDVAKEIEKLSEEGKEVGKKIKEEAEKAEKIVKEKEKEKKELEE,not found
13,design_603_0b98da89-d791-4423-9b2d-fd1b7292da18_1568_dldesign_0_cycle1_af2pred (protein) DEELKKEAKEEIKKAAEKGIAAAKAGNILEAQFYAVEAREIGREYAKKIKNKELAKEVKEYAKKQAEKIRAEAAKVLAA,not found
14,design_603_0b98da89-d791-4423-9b2d-fd1b7292da18_2150_dldesign_0_cycle1_af2pred (protein) HERFKYAASAETIAEQVEETAKIYGDEELKEAAKKIKEAAKEAEKSEDAEEAKKAYEKAKEIRKKARKELKAKKA,not found
15,design_603_0b98da89-d791-4423-9b2d-fd1b7292da18_2081_dldesign_0_cycle1_af2pred (protein) AEEAEKKVKELAKKAEEAFRRAREAGAKAVEKDPSVAKRASELVHQAAQYRAEAKAAKDPEEAKEALKKAEKAREELEKLAKA,not found
16,design_603_0b98da89-d791-4423-9b2d-fd1b7292da18_2026_dldesign_0_cycle1_af2pred (protein) SSMKEEEIKEMEKAAKKAAELLDDEEAAKKLLEAVKLAIEDPKEGTKKLREIAKEIGAKGSEEVKKALEEAVHAALRYRAI,not found
17,design_603_0b98da89-d791-4423-9b2d-fd1b7292da18_1249_dldesign_0_cycle1_af2pred (protein) AEASKQAAKEIAATVRKLGEKVPEAAPLAEEAAKAVEAAAGEAPEKIAAVAIAALKEIGEKVPEATSLANEARAEARGIAHEAKK,not found
18,design_603_0b98da89-d791-4423-9b2d-fd1b7292da18_1535_dldesign_0_cycle1_af2pred (protein) MEEKYLKEAEKLLEEGKKEIERAGKEEGAEAAKEVGKKYLEKLTEVAKKLSPEKEGEVLLKFKKESMKIIKEAEEREK,not found
19,design_603_0b98da89-d791-4423-9b2d-fd1b7292da18_2177_dldesign_0_cycle1_af2pred (protein) MKALEEAEEFAKKMIEEAKKWGEAEADVAKVLGKSLLEAVEKTLKEKNEEAALAVAKEGKEKAKKIMDRIKEDIERAKKS,not found
